Compound activity: PubChem BioAssay, National Center for Advancing Translational Sciences (NCATS)
aSyn rescue – rescues yeast growth from alpha-synuclein toxicity; Yeast expressing alpha-synuclein, growth rescue, BacTiter-Glo, 24 h; Potency, µM (top dose mostly 46.1 µM), without a hit: top-dose growth rescue (activation), actives largely listed as activators; 370,000 tested, 0.14% active; further: potency means the concentration at half of the fitted maximal effect; % of control where 0% means no effect; nearly all actives have a fitted effect of over 65% in size
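Readout is rescue of growth in alpha-synuclein-expressing yeast, so inhibitors of toxicity appear as activators. Growth after 24 hr at 30 deg C in galactose medium is quantified by luminescence.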
Abeta rescue – compounds reversing amyloid beta toxicity in yeast; yeast expressing A-beta42, growth rescue, OD600, 48 h; response scale: 0% DMSO, 100% iron-clioquinol control; Potency, µM (series often up to 46.1 µM), hits mostly activators; 410,000 tested, 0.063% active; AID 1347071; further: potency means the concentration at half of the fitted maximal effect; nearly all actives have a fitted effect of over 55% in size
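Yeast growth medium received pinned compounds, then yeast cells expressing toxic A-beta were added; plates incubated at 30 C for 48 hr. Growth read as absorbance at 600 nm, normalized to DMSO and equimolar FeCl3 plus clioquinol controls.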
TDP43 rescue – inhibitors of TDP-43 toxicity in yeast; TDP-43 expressing yeast growth rescue, BacTiter-Glo, 24 h; Potency, µM (highest dose often 46.1 µM), inactives show at the top dose growth rescue (activation), actives largely listed as activators; 410,000 tested, 1.8% active; AID 652104; further: potency means the concentration at half of the fitted maximal effect; % of control where 0% means no effect; nearly all actives have a fitted effect of over 50% in size
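Readout is BacTiter-Glo luminescence of cell growth, so inhibitors register as activators. TDP-43-expressing yeast at OD600=0.02 in galactose medium, after raffinose pregrowth to mid-log, were incubated with compound for 24 hr at 30 deg C.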
FUS yeast rescue – rescues growth of FUS-expressing yeast | S. cerevisiae FUS-expressing, growth rescue, OD600, 24 h | Potency, µM (highest dose often 76.6 µM), usual class: activators | 390,000 tested, 0.24% active | AID 1347120;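 further: potency means the concentration at half of the fitted maximal effect; plate controls were DMSO vehicle for no effect and reference control for full effect; nearly all actives have a fitted effect of over 55% in size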
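S. cerevisiae expressing FUS from galactose induction served as the toxicity model. Growth after 24hr at 30C, read as absorbance at 600 nm, indicates suppression of toxicity; compounds dosed at several concentrations.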
PTHR1 ag – PTHR1 (human) receptor agonism; Q03431; HEK293 GP2 PTHR1 cells, GloSensor cAMP luminescence, 1 h; Potency, µM (doses to about 115 µM), for inactives: at the top dose activation, most hits filed as activators; 410,000 tested, 0.075% active; further: potency means the concentration at half of the fitted maximal effect; nearly all actives have a fitted effect of over 55% in size
Target sequence (Q03431 whole entry, looked up): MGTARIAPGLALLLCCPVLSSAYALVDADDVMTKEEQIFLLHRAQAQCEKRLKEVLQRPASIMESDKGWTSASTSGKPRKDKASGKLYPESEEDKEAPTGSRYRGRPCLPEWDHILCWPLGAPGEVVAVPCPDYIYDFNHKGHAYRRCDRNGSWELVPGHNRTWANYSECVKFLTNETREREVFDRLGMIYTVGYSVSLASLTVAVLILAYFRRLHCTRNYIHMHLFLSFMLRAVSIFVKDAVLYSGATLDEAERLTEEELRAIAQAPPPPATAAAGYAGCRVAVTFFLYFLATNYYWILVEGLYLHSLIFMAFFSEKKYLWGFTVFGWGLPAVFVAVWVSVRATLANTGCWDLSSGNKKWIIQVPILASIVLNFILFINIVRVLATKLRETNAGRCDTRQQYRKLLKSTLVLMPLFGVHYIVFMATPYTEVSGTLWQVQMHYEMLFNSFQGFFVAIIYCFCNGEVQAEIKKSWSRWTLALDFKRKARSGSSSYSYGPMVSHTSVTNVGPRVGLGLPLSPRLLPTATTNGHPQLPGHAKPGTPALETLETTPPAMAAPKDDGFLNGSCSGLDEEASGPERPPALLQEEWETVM
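HEK-293-derived GP2 cells expressing PTHR1 and a GloSensor cAMP reporter, 3,000/well, plated overnight, given luciferin plus IBMX (each 0.5 mM as added) for 1 h at 37 °C, then compound for 1 h at 37 °C. Luminescence was read after 15 min at room temperature.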
LDHA block – blocks human lactate dehydrogenase A; purified LDHA, NADH/diaphorase-resazurin fluorescence; active compounds read low; activity change, % (values are at about 110 or 230 µM); 480,000 tested, 0.15% active; in the data active means activity change below about -30%; inconclusive means mostly about -25% to -30%;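 further: plate controls were DMSO wells for no effect and wells without enzyme for full effect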
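Human LDH5 (2 nM) was incubated with 0.06 mM NADH and 0.2 mM pyruvate for 5 min at room temperature in Tris pH 7.4. Remaining NADH was coupled through diaphorase/resazurin, and resorufin fluorescence was read at 0 and 20 min.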
Numbers without * were called inactive; ! = repeats disagree; [ ] = dose if it differs, or a comment. Most compounds without a hit are left out; they make up all but 1.9% or so of the library. Unless noted, the call rests on the fitted dose curve; in most records, active means well fitted curve in the direction sought with a large enough effect; inconclusive means small, poorly fitted or top-dose-only effect, or another doubt; inactive means no such curve, though single readings can be large; an effect the other way counts as inactive or inconclusive.

For C(=N\Nc1nc(N2CCCCCC2)nc(N2CCCCCC2)n1)/c1ccccc1 the results were aSyn rescue -14%, Abeta rescue inactive, TDP43 rescue 22µM*, FUS yeast rescue inactive, PTHR1 ag inactive and LDHA block -4.
CC(=NO)c1ccc2c(c1)C(=NO)c1ccccc1-2 was read as aSyn rescue 9%, Abeta rescue inactive, TDP43 rescue 13µM*, PTHR1 ag inactive and LDHA block 23.
CC1=C(C(=O)Nc2ccccc2)C(c2ccc(Cl)cc2Cl)NC(=S)N1 (stereo not given) was read as LDHA block -1.
`CC(C)(C)c1ccc(C(=O)NCC(c2cccnc2)N2CCc3ccccc3C2)cc1` (stereo not given) gave Abeta rescue inactive, TDP43 rescue 22µM*, FUS yeast rescue inactive, PTHR1 ag -38% and LDHA block 1.
For CN1C(=O)/C(=N\OC(=O)c2ccccc2Cl)c2ccccc21 the results were aSyn rescue 21%, Abeta rescue inactive, TDP43 rescue 18µM*, FUS yeast rescue inactive, PTHR1 ag inactive and LDHA block -5.
Screening N#CCC(=O)N/N=C/c1ccc(Sc2nc3ccccc3s2)o1 returned aSyn rescue 0%, Abeta rescue inactive, TDP43 rescue inconclusive, FUS yeast rescue 3.5µM*, PTHR1 ag -26%[57.5 µM] and LDHA block -48*.
`Cc1cc(C)cc(NC(=O)CCc2ncc(-c3ccc(Cl)cc3)o2)c1` gave LDHA block 2.
CCSc1nnc(-c2ccncc2)o1 was read as aSyn rescue -1%, Abeta rescue inactive, TDP43 rescue -2%, FUS yeast rescue inactive, PTHR1 ag inactive and LDHA block -5.
Screening O=C(Nc1cccc(C(F)(F)F)c1)c1ccc(Cn2cc(Br)cn2)o1 returned aSyn rescue -12%, Abeta rescue inactive, TDP43 rescue 13µM*, FUS yeast rescue inactive, PTHR1 ag -36% and LDHA block 3.
`Cc1cc(C(=O)C(=O)Nc2nncs2)c(C)n1-c1ccc(Cl)cc1` gave Abeta rescue inactive, TDP43 rescue 11µM*, FUS yeast rescue inactive, PTHR1 ag inactive and LDHA block 4.
For Cc1ccc(NC(=O)CSCC(=O)N(C)CCOc2ccc(Cl)cc2)cc1 the results were aSyn rescue 9%, Abeta rescue inactive, TDP43 rescue inconclusive, FUS yeast rescue inactive, PTHR1 ag -17% and LDHA block -1.
Cc1ccc(Cc2c(-c3cccc(Cl)c3)nc3ccc(Br)cn23)cc1 was read as aSyn rescue -20%, Abeta rescue inactive, TDP43 rescue inconclusive, FUS yeast rescue inconclusive, PTHR1 ag -87% and LDHA block 3.
`CC(C)(C)c1ccc2c(c1)OC(C(=O)N/N=C\c1ccccn1)CO2` (stereo not given) gave aSyn rescue 14µM*, Abeta rescue inconclusive, TDP43 rescue inconclusive, PTHR1 ag -90% and LDHA block -2.
COc1ccccc1C(=O)Nc1nnc(-c2ccc(F)cc2)o1 was read as aSyn rescue -2%, Abeta rescue inactive, TDP43 rescue 1%, FUS yeast rescue inactive, PTHR1 ag 4% and LDHA block -3.
CCCCCCSc1ccc(-c2nc3ccc(Cl)cn3c2NCCCC)cc1OC was read as aSyn rescue -2%, Abeta rescue inactive, TDP43 rescue 17%, FUS yeast rescue inactive, PTHR1 ag -14% and LDHA block 0.
Screening Cc1nn(C(=O)c2ccccc2)c(C)c1Sc1ccc(Cl)cc1 returned Abeta rescue inactive, TDP43 rescue 35µM*, FUS yeast rescue inconclusive, PTHR1 ag -28% and LDHA block 2.
`COc1ccc(C2Nc3ccccc3C(=O)N2Cc2ccco2)cc1COc1c(C)cc(NC(C)=O)cc1C` (stereo not given) gave FUS yeast rescue 10µM*.
